# Laboratory results reported in the supplement of paper PMC11732987, “Enantioselective OTUD7B fragment discovery through chemoproteomics screening and high-throughput optimisation” (Communications Chemistry, 2025).
# Unmarked numbers belong to inactive results.
# What was measured:
# Assay in all cases: log2 ratio of Biotin-Ahx-Ub-VS probe labelling (fragment/DMSO); higher = less target engagement (more negative = stronger competition), active = hit call of the paper (q ≤ 0.05, log2 ratio ≤ -1)
# Settings in all cases: compound concentration: 200 uM; treatment time: 3 h
# [1] = molecular target: T1, OTUD6B (UniProt Q8N6M0)
# T1 sequence (whole entry): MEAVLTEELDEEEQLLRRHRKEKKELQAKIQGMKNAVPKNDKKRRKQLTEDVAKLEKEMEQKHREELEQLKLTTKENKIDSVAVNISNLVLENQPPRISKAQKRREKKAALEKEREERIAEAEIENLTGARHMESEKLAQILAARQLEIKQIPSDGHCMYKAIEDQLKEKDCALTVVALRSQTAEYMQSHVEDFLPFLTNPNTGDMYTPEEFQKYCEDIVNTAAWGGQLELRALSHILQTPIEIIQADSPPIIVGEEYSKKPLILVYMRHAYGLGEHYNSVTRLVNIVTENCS
# Method in brief: (§1)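 Labelling with Biotin-Ahx-Ub-VS (0.5 µM final, 1 h) followed a 3 h triplicate treatment of HEK293T lysate (495 µg per sample, Tris/CHAPS/IGEPAL buffer with protease inhibitors) with fragment at 200 µM or vehicle. Labelled DUBs were NeutrAvidin-enriched, digested with LysC and trypsin, and run by diaPASEF LC-MS/MS. The values, average log2 fragment/vehicle ratios by unpaired t-test, come from global-median-normalised Spectronaut label-free quantities. Proteins with ≥2 unique peptides were used.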
# [2] = molecular target: T2, OTUD7B (UniProt Q6GQQ9)
# T2 sequence (whole entry): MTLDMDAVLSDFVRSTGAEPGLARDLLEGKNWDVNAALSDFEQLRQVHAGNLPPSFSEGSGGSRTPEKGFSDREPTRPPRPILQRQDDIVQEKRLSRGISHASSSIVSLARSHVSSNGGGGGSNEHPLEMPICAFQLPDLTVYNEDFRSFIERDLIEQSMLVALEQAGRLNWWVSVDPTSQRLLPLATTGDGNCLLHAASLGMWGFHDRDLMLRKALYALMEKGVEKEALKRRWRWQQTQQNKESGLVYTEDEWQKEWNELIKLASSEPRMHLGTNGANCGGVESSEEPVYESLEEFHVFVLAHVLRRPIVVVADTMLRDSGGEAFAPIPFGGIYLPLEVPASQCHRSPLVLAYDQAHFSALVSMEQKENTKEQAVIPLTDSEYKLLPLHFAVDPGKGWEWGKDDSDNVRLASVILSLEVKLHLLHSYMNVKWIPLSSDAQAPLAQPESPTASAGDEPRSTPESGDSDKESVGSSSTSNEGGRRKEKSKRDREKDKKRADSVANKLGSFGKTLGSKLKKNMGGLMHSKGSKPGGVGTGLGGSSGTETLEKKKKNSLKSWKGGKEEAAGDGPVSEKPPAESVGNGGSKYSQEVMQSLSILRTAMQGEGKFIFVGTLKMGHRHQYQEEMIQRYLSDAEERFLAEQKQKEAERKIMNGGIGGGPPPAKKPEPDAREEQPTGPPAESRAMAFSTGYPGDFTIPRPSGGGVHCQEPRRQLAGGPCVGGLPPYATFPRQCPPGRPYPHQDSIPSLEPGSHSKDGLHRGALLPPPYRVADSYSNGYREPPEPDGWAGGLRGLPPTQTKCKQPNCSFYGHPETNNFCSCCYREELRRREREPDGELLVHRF
# Method in brief: as §1
# [3] = molecular target: PRPF8 (UniProt Q6P2Q9)
# Method in brief: as §1
# [4] = molecular target: T3, PSMD7 (UniProt P51665)
# T3 sequence (whole entry): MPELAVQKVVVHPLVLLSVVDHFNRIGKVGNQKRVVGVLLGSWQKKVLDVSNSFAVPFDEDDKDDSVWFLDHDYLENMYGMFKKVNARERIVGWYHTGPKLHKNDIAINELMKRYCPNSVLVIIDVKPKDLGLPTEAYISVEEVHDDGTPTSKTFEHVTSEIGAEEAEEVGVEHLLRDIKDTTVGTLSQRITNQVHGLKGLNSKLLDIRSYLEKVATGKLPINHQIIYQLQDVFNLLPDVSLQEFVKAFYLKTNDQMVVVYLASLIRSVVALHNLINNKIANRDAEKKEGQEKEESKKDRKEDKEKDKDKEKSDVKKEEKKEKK
# Method in brief: as §1
# [5] = molecular target: UCHL1 (UniProt P09936)
# Sequence of UCHL1 (P09936 whole entry, looked up): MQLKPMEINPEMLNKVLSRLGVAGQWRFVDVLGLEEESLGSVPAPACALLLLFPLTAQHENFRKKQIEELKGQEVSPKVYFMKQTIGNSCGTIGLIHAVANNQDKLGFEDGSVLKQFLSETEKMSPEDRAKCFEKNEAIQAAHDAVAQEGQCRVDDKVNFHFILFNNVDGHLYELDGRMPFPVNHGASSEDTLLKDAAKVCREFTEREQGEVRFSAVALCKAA
# Method in brief: as §1
# [6] = molecular target: T4, UCHL3 (UniProt P15374)
# T4 sequence (whole entry): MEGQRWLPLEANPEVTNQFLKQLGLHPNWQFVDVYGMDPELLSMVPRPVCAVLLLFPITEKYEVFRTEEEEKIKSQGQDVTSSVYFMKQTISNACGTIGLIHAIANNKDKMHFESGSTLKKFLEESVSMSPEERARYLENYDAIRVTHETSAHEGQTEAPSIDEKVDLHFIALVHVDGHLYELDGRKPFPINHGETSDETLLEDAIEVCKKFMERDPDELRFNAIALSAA
# Method in brief: as §1
# [7] = molecular target: T5, UCHL5 (UniProt Q9Y5K5)
# T5 sequence (whole entry): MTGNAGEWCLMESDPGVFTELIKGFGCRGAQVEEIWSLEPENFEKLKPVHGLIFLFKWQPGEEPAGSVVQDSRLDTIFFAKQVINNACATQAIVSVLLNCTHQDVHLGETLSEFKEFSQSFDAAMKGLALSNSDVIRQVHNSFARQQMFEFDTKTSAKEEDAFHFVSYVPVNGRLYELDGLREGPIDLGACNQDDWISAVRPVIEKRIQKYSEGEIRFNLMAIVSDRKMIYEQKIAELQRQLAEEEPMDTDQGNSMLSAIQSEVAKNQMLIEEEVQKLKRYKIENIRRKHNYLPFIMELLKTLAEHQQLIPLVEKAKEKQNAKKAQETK
# Method in brief: as §1
# [8] = molecular target: USP10 (UniProt Q14694)
# Sequence of USP10 (Q14694 whole entry): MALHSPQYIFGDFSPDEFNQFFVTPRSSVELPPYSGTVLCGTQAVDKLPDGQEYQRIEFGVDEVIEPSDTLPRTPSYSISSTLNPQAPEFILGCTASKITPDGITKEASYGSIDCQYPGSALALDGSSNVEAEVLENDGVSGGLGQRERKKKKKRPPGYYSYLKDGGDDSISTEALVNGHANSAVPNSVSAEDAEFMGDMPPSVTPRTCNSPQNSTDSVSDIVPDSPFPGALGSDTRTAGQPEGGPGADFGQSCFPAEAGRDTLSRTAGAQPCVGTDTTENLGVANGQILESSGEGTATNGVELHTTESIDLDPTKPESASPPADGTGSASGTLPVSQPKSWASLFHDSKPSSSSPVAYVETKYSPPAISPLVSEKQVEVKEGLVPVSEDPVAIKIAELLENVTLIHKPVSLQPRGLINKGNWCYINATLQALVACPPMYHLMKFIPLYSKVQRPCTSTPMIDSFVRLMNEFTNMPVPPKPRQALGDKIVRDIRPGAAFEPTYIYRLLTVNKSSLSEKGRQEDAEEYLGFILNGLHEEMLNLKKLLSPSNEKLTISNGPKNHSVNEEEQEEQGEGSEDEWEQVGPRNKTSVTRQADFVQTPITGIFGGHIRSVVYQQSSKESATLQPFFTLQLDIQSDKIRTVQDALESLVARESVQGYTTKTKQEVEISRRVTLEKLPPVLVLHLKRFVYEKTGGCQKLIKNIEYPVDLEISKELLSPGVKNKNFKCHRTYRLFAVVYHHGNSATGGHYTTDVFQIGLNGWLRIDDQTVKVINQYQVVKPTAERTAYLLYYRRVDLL
# Method in brief: as §1
# [9] = molecular target: T6, USP15 (UniProt Q9Y4E8)
# T6 sequence (whole entry): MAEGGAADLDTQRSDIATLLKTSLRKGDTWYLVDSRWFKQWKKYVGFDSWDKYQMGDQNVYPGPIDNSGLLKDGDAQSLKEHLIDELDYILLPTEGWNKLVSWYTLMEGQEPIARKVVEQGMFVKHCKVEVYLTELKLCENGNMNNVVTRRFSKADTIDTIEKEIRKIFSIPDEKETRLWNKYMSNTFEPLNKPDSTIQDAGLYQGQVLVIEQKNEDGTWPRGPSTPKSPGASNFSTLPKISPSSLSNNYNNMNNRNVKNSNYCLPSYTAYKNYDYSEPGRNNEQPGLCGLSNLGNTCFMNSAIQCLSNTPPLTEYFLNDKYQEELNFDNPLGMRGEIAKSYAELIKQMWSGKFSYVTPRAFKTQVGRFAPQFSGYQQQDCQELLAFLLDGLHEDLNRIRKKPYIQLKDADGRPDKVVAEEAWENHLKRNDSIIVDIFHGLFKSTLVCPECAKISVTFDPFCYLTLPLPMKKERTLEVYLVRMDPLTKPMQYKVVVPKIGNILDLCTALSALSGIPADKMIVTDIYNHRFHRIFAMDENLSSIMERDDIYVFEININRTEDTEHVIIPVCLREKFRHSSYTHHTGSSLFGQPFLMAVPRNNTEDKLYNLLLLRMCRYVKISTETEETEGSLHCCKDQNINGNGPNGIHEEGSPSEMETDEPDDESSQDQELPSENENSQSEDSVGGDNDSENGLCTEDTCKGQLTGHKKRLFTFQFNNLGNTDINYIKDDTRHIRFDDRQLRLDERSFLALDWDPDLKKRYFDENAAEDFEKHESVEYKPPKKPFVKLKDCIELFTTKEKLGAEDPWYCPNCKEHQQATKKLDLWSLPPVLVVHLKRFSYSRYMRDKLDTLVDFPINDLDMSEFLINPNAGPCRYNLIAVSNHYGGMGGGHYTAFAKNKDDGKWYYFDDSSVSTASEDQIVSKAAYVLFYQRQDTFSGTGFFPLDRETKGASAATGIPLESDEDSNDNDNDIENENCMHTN
# Method in brief: as §1
# [10] = molecular target: USP16 (UniProt Q9Y5T5)
# Sequence of USP16 (Q9Y5T5 whole entry, looked up): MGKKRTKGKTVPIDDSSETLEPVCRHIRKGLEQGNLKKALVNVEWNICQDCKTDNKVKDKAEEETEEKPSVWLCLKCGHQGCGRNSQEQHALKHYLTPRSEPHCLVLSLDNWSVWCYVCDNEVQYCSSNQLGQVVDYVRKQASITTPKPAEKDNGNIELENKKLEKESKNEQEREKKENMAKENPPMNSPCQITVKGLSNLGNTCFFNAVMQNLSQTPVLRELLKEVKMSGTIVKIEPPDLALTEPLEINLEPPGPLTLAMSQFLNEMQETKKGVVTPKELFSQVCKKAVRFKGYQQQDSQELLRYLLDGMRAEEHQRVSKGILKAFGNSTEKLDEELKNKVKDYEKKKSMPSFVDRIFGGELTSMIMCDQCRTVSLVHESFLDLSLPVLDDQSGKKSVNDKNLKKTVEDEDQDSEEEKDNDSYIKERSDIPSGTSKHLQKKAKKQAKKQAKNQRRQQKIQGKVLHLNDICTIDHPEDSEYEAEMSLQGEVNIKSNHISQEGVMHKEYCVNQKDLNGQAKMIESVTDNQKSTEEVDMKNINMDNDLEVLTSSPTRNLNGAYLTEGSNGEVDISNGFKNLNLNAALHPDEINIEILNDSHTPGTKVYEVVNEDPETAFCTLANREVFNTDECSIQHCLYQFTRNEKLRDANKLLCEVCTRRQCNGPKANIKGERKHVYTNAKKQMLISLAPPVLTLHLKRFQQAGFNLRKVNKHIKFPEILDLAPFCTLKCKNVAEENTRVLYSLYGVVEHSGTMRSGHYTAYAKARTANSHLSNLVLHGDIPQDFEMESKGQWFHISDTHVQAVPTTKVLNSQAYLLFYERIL
# Method in brief: as §1
structure (smiles),measurement,setting,value
CN(C)S(=O)(=O)c1ccccc1CNC(=O)CCl,log2 ratio of Biotin-Ahx-Ub-VS probe labelling,[1],-0.265
same,log2 ratio of Biotin-Ahx-Ub-VS probe labelling,[2],-0.0445
same,log2 ratio of Biotin-Ahx-Ub-VS probe labelling,[3],-0.0375
same,log2 ratio of Biotin-Ahx-Ub-VS probe labelling,[4],-0.18
same,log2 ratio of Biotin-Ahx-Ub-VS probe labelling,[5],-1.18 (active)
same,log2 ratio of Biotin-Ahx-Ub-VS probe labelling,[6],0.0942
same,log2 ratio of Biotin-Ahx-Ub-VS probe labelling,[7],-0.199
same,log2 ratio of Biotin-Ahx-Ub-VS probe labelling,[8],-0.156
same,log2 ratio of Biotin-Ahx-Ub-VS probe labelling,[9],-0.0655
same,log2 ratio of Biotin-Ahx-Ub-VS probe labelling,[10],0.14
